Source: PubChem BioAssay AID411 (National Center for Advancing Translational Sciences (NCATS), 2006)
Out of some 72,000 compounds screened, about 1,600 (2.2%) were called active. Calls come from the whole dose curve; as a rule, active = well fitted inhibition curve with a large enough effect; inconclusive = small, poorly fitted or top-dose-only effect; inactive = flat fitted curve, though single readings scatter. The list comes from a sample in which actives are over-represented; it also holds similar structures and randomly drawn compounds.

These compounds were tested against Luciferin 4-monooxygenase (Photinus pyralis) (UniProt P08659) (assay: qHTS Assay for Inhibitors of Firefly Luciferase). Details: purified firefly luciferase, luminescence, 8 min; series mostly up to 57.1 µM; activity change, negative = inhibition: at the top concentration.
Method in brief: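 Inhibition of light generation by firefly luciferase from ATP and luciferin was profiled with concentration-response curves per sample, ATP held at 10 uM within the enzyme's linear range. Plates were read by luminescence after an 8-minute ambient incubation.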
% is set by controls: 0 for no effect and ±100 for the full control effect; potency is the fitted concentration of half-maximal effect.
Note: nearly all actives have a fitted effect of over 40% in size.

Chain of Luciferin 4-monooxygenase (Photinus pyralis) (P08659 whole entry, looked up): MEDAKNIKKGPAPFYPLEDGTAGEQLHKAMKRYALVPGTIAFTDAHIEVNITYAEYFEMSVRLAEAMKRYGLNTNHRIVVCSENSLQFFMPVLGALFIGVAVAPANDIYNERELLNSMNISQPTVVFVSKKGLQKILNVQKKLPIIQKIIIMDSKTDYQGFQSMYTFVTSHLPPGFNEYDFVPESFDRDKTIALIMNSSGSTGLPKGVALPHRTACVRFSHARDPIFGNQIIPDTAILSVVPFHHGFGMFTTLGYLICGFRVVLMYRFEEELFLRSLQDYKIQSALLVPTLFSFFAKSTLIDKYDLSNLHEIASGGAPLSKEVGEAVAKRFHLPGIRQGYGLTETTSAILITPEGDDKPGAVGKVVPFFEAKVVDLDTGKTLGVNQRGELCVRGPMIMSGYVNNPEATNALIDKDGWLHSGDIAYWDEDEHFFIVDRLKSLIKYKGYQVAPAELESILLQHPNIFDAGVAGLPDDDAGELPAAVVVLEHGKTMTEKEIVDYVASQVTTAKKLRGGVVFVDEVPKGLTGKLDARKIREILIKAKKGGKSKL

SMILES | activity change, negative = inhibition | Potency
C/C(=C\C(=O)c1ccccc1)Nc1cccc(O)c1 |  | 7.94 µM (active)
O=C(c1cc(-c2ccccc2O)on1)N1CCCC1 | -20.8% (inactive) | 
COC(=O)c1ccc2c(=O)n(CC3CCCO3)c(=S)[nH]c2c1 (stereo not given) | -0.889% (inactive) | 
Cc1nnc(SCC(=O)NCCOc2ccc(Cl)cc2)n1-c1ccccc1 | 1.39% (inactive) | 
CCN1C(=O)c2cccc3c(N)ccc1c23 | -8.81% (inactive) | 
CCOC(=O)C1CCCCN1Cc1ccc(OC)c(OC)c1OC (stereo not given) | 0.258% (inactive) | 
O=C(c1cn(-c2ccccc2)nc1-c1cccnc1)N1CCCCC1 | -2.89% (inactive) | 
CN(c1ccccc1)c1ccc(/C=c2\s/c(=C(/C#N)C(=O)C(C)(C)C)n(Cc3ccco3)c2=O)cc1 | -5.79% (inactive) | 
N#CC1=C(N)Oc2cc(O)ccc2C1C1CCCCC1 (stereo not given) | -0.463% (inactive) | 
Cc1nn(-c2ccccc2)c2sc(C(=O)N(Cc3ccco3)C(C)C(=O)NC(C)(C)C)cc12 (stereo not given) | -28.1% (inactive) | 
CNC(=O)c1ccc2nc(NC(C)=O)sc2c1 | -1.03% (inactive) | 
COc1ccc(N=Cc2c(O)[nH]c3ccccc23)cc1OC |  | 15.8 µM (active)
CCN1C(=O)/C(=C\N2CCN(c3ccccc3)CC2)SC1=S | 3.29% (inactive) | 
CC(=O)N1CCC2(CCCN(Cc3ccc(C#N)cc3)C2)CC1 | 0.0675% [at 11.4 µM] (inactive) | 
CCCCc1nc2c(=O)[nH]c3ccccc3c2o1 | -2.14% (inactive) | 
CC(C)c1ccc(-c2nn[nH]n2)cc1 |  | 15.8 µM (active)
Cc1ccc(C(=O)CSc2nc3ccccc3c(=O)n2N)o1 | -6.16% (inactive) | 
NC(=O)c1ccccc1NC(=O)c1ccccc1F | -5.12% (inactive) | 
C/C(=C\c1ccco1)C1Nc2cccc3cccc(c23)N1 | -10.3% (inactive) | 
COc1cc(-c2nc(-c3ccncc3)no2)cc(OC)c1OC | -4.91% (inactive) | 
O=C1CCCC2=C1C(c1cccs1)n1nc(SCc3ccccc3)nc1N2 (stereo not given) | 1.99% (inactive) | 
COC(=O)C1C(=O)c2c([nH]c(C(=O)OCCSC)c2C)CC1C (stereo not given) |  | 7.94 µM (active)
O=C(OC1CCOC1=O)c1ccc(-c2nc3ccccc3s2)s1 (stereo not given) |  | 2.51 µM (active)
CN1CCN(S(=O)(=O)c2ccc(NC(=O)C3CCCO3)cc2)CC1 (stereo not given) | 3.62% (inactive) | 
Cc1nnc(SCC(=O)N2CCc3ccccc32)n1-c1ccccc1 | 0.58% (inactive) | 
COc1ccc(NC(=O)c2ccc(OC)cc2)cc1 |  | 2 µM (active)
Cn1c(=O)c(-c2ccccc2)nc2cnc(N3CCNCC3)nc21 | -0.109% [at 11.4 µM] (inactive) | 
Cc1occc1C(=O)N1CCCc2ccccc21 | 0.295% (inactive) | 
O=S(=O)(NCCNS(=O)(=O)c1ccccc1)c1ccccc1 | -2.34% (inactive) | 
Fc1ccc2nc(N3CCCCC3)sc2c1 |  | 25.1 µM (active)
